{"source": "PubChem BioAssay (NCATS)", "note": "Records with an inconclusive call do not appear. Where a call stands in place of a potency, no number is given. Active and inactive are the calls of the source. Calls follow the shape of the dose curve; as a rule, active = well fitted curve in the direction sought with a large enough effect; inconclusive = small, poorly fitted or top-dose-only effect, or another doubt; inactive = no such curve, though single readings can be large; an effect the other way counts as inactive or inconclusive. Where a SMILES comes first, the peptide text is derived from it. Also: nearly all actives have a fitted effect of over 70% in size. Potency is read from the fitted curve at half-maximal effect.", "data": [{"experiment": "Primary qHTS for inhibitors of nuclear receptor binding SET domain protein 2 (NSD2) in an isogenic RCH-ACV NSD2 p.E1099K mutant (9B) (AID 1645876)", "conditions": "RCH-ACV NSD2 E1099K (9B) viability, CellTiter-Glo, 72 h; series mostly up to 44.9 µM", "values": [{"smiles": "COC(=O)c1cc(S(N)(=O)=O)ccc1OC", "Potency": "inactive"}, {"smiles": "CC(C)OP(=O)(CP(=O)(OC(C)C)OC(C)C)OC(C)C", "Potency": "inactive"}, {"smiles": "OCc1c[nH]c2ccccc12", "Potency": "24.3 µM (active)"}, {"smiles": "CC1CC(=O)NN=C1c1ccc(NCC(C)(C)NCC(O)COc2cc(Cl)ccc2C#N)cc1", "note": "(centres undefined)", "Potency": "inactive"}, {"smiles": "CC(COc1ccccc1)NN", "note": "(centres undefined)", "Potency": "inactive"}, {"smiles": "COCCc1ccccn1", "Potency": "inactive"}, {"smiles": "C[C@H](N)C(=O)N[C@@H](C)C(=O)NC1[C@H]2CN(c3nc4c(cc3F)c(=O)c(C(=O)O)cn4-c3ccc(F)cc3F)C[C@@H]12", "note": "(some centres undefined)", "Potency": "7.5 µM (active)"}, {"smiles": "O=C(CCCl)NCc1ccccc1", "Potency": "inactive"}, {"smiles": "NC(=O)COCCN1CCN(C(c2ccccc2)c2ccc(Cl)cc2)CC1", "note": "(centres undefined)", "Potency": "inactive"}, {"smiles": "CO[C@@H]1[C@@H](OC)[C@H](C)[C@@](O)(CC(=O)O)O[C@H]1[C@H](C)[C@H]1O[C@@]2(CC[C@@](C)([C@H]3CC[C@@](C)([C@@H]4O[C@@H]([C@H]5O[C@](C)(O)[C@H](C)C[C@@H]5C)C[C@@H]4OC4C[C@H](OC)[C@@H](OC)[C@H](C)O4)O3)O2)C[C@H](O)[C@H]1C", "note": "(some centres undefined)", "Potency": "0.596 µM (active)"}, {"smiles": "O=C(c1ccco1)N1CCNCC1", "Potency": "inactive"}, {"smiles": "CCCc1ncc(C(=O)O)s1", "Potency": "inactive"}, {"smiles": "N#CC1(c2ccc(F)cc2)CCC(=O)CC1", "Potency": "inactive"}, {"smiles": "Nc1ccc(C(=O)OCC(O)CO)cc1", "note": "(centres undefined)", "Potency": "inactive"}, {"smiles": "O=C1Cc2cc(Cl)ccc2N1", "Potency": "inactive"}, {"smiles": "CC(=O)O[C@H]1CC[C@@]2(C)C(=CC[C@@H]3[C@@H]2CC[C@]2(C)C(C(C)=O)=CC[C@@H]32)C1", "Potency": "inactive"}, {"smiles": "O=C1CC2(CCCC2)CC(=O)N1", "Potency": "inactive"}, {"smiles": "Nc1ccc(O)cc1", "Potency": "inactive"}, {"smiles": "Clc1ccc2c(c1)Nc1ccccc1S2", "Potency": "inactive"}, {"smiles": "COCCOCC(OC)OC", "Potency": "inactive"}, {"smiles": "CC(NN)c1ccccc1", "note": "(centres undefined)", "Potency": "inactive"}, {"smiles": "CN1Cc2cc(C(=O)N3CCC(C4CCNCC4)CC3)ccc2N[C@@H](CC(=O)O)C1=O", "Potency": "inactive"}, {"smiles": "CC[C@@]1(O)C(=O)OCc2c1cc1n(c2=O)Cc2c-1nc1ccccc1c2/C=N/OC(C)(C)C", "Potency": "inactive"}, {"smiles": "O=C(O)c1cn(C2CC2)c2cc(Cl)c(F)cc2c1=O", "Potency": "inactive"}, {"smiles": "Nc1nnnn1-c1ccccc1", "Potency": "inactive"}, {"smiles": "CSCC[C@H](NC(=O)[C@H](Cc1c[nH]c2ccccc12)NC(=O)CCNC(=O)OC(C)(C)C)C(=O)N[C@@H](CC(=O)O)C(=O)N[C@@H](Cc1ccccc1)C(N)=O", "Potency": "inactive"}, {"smiles": "COc1cc(S(N)(=O)=O)cc(C(=O)O)c1OC", "Potency": "inactive"}, {"smiles": "OC1(c2ccc(Cl)cc2)CCNCC1", "Potency": "inactive"}, {"smiles": "CC(=O)N[C@@H](CO)C(=O)N[C@@H](CC(=O)O)C(=O)N[C@@H](CCCCN)C(=O)N1CCC[C@H]1C(=O)O", "note": "(Ac-SDKP-OH)", "Potency": "inactive"}, {"smiles": "c1ccc2c(c1)CCc1ccccc1N2", "Potency": "inactive"}, {"smiles": "CCCCCCCCCCCCCC[N+](C)(C)C", "Potency": "0.237 µM (active)"}, {"smiles": "O=C(O)CCCC[P+](c1ccccc1)(c1ccccc1)c1ccccc1", "Potency": "inactive"}, {"smiles": "O=C(c1cc(O)c(O)c(O)c1)c1ccc(O)c(O)c1O", "Potency": "2.37 µM (active)"}, {"smiles": "O=C1CC(c2ccc(Cl)cc2)CC(=O)N1", "Potency": "inactive"}, {"smiles": "O=C(OCCN1CCOCC1)c1cccnc1Nc1cccc(C(F)(F)F)c1", "Potency": "inactive"}, {"smiles": "O=C(NO)c1ccccc1", "Potency": "36.6 µM (active)"}, {"smiles": "CC(=O)c1ccc(O)c(C(N)=O)c1", "Potency": "inactive"}]}, {"experiment": "Primary qHTS for inhibitors of nuclear receptor binding SET domain protein 2 (NSD2) in an RCH-ACV wild type WT cells (2C) (AID 1645877)", "conditions": "RCH-ACV NSD2 WT (2C) viability, CellTiter-Glo, 72 h; series mostly up to 44.9 µM", "values": [{"smiles": "COC(=O)c1cc(S(N)(=O)=O)ccc1OC", "Potency": "inactive"}, {"smiles": "CC(C)OP(=O)(CP(=O)(OC(C)C)OC(C)C)OC(C)C", "Potency": "inactive"}, {"smiles": "OCc1c[nH]c2ccccc12", "Potency": "24.3 µM (active)"}, {"smiles": "CC1CC(=O)NN=C1c1ccc(NCC(C)(C)NCC(O)COc2cc(Cl)ccc2C#N)cc1", "note": "(centres undefined)", "Potency": "inactive"}, {"smiles": "CC(COc1ccccc1)NN", "note": "(centres undefined)", "Potency": "inactive"}, {"smiles": "COCCc1ccccn1", "Potency": "inactive"}, {"smiles": "C[C@H](N)C(=O)N[C@@H](C)C(=O)NC1[C@H]2CN(c3nc4c(cc3F)c(=O)c(C(=O)O)cn4-c3ccc(F)cc3F)C[C@@H]12", "note": "(some centres undefined)", "Potency": "6.68 µM (active)"}, {"smiles": "O=C(CCCl)NCc1ccccc1", "Potency": "inactive"}, {"smiles": "NC(=O)COCCN1CCN(C(c2ccccc2)c2ccc(Cl)cc2)CC1", "note": "(centres undefined)", "Potency": "inactive"}, {"smiles": "CO[C@@H]1[C@@H](OC)[C@H](C)[C@@](O)(CC(=O)O)O[C@H]1[C@H](C)[C@H]1O[C@@]2(CC[C@@](C)([C@H]3CC[C@@](C)([C@@H]4O[C@@H]([C@H]5O[C@](C)(O)[C@H](C)C[C@@H]5C)C[C@@H]4OC4C[C@H](OC)[C@@H](OC)[C@H](C)O4)O3)O2)C[C@H](O)[C@H]1C", "note": "(some centres undefined)", "Potency": "0.531 µM (active)"}, {"smiles": "O=C(c1ccco1)N1CCNCC1", "Potency": "inactive"}, {"smiles": "CCCc1ncc(C(=O)O)s1", "Potency": "inactive"}, {"smiles": "N#CC1(c2ccc(F)cc2)CCC(=O)CC1", "Potency": "inactive"}, {"smiles": "Nc1ccc(C(=O)OCC(O)CO)cc1", "note": "(centres undefined)", "Potency": "inactive"}, {"smiles": "O=C1Cc2cc(Cl)ccc2N1", "Potency": "inactive"}, {"smiles": "CC(=O)O[C@H]1CC[C@@]2(C)C(=CC[C@@H]3[C@@H]2CC[C@]2(C)C(C(C)=O)=CC[C@@H]32)C1", "Potency": "inactive"}, {"smiles": "O=C1CC2(CCCC2)CC(=O)N1", "Potency": "inactive"}, {"smiles": "Nc1ccc(O)cc1", "Potency": "inactive"}, {"smiles": "Clc1ccc2c(c1)Nc1ccccc1S2", "Potency": "inactive"}, {"smiles": "COCCOCC(OC)OC", "Potency": "inactive"}, {"smiles": "CC(NN)c1ccccc1", "note": "(centres undefined)", "Potency": "inactive"}, {"smiles": "CN1Cc2cc(C(=O)N3CCC(C4CCNCC4)CC3)ccc2N[C@@H](CC(=O)O)C1=O", "Potency": "inactive"}, {"smiles": "CC[C@@]1(O)C(=O)OCc2c1cc1n(c2=O)Cc2c-1nc1ccccc1c2/C=N/OC(C)(C)C", "Potency": "inactive"}, {"smiles": "O=C(O)c1cn(C2CC2)c2cc(Cl)c(F)cc2c1=O", "Potency": "inactive"}, {"smiles": "Nc1nnnn1-c1ccccc1", "Potency": "inactive"}, {"smiles": "CSCC[C@H](NC(=O)[C@H](Cc1c[nH]c2ccccc12)NC(=O)CCNC(=O)OC(C)(C)C)C(=O)N[C@@H](CC(=O)O)C(=O)N[C@@H](Cc1ccccc1)C(N)=O", "Potency": "inactive"}, {"smiles": "COc1cc(S(N)(=O)=O)cc(C(=O)O)c1OC", "Potency": "inactive"}, {"smiles": "OC1(c2ccc(Cl)cc2)CCNCC1", "Potency": "inactive"}, {"smiles": "CC(=O)N[C@@H](CO)C(=O)N[C@@H](CC(=O)O)C(=O)N[C@@H](CCCCN)C(=O)N1CCC[C@H]1C(=O)O", "note": "(Ac-SDKP-OH)", "Potency": "inactive"}, {"smiles": "c1ccc2c(c1)CCc1ccccc1N2", "Potency": "inactive"}, {"smiles": "CCCCCCCCCCCCCC[N+](C)(C)C", "Potency": "0.266 µM (active)"}, {"smiles": "O=C(O)CCCC[P+](c1ccccc1)(c1ccccc1)c1ccccc1", "Potency": "inactive"}, {"smiles": "O=C(c1cc(O)c(O)c(O)c1)c1ccc(O)c(O)c1O", "Potency": "13.3 µM (active)"}, {"smiles": "O=C1CC(c2ccc(Cl)cc2)CC(=O)N1", "Potency": "inactive"}, {"smiles": "O=C(OCCN1CCOCC1)c1cccnc1Nc1cccc(C(F)(F)F)c1", "Potency": "inactive"}, {"smiles": "O=C(NO)c1ccccc1", "Potency": "25.9 µM (active)"}, {"smiles": "CC(=O)c1ccc(O)c(C(N)=O)c1", "Potency": "inactive"}]}]}
